Reference: the supplement of paper PMC8728848
Many of the other results were omitted from the sample, so the strongest signals are more common in it than they were.

Experiments:
Test in all cases: glycan array binding signal (z-score within array); higher = stronger binding
Settings in all cases: glycan notation: IUPAC condensed, linker removed
Fuc(a1-2)Gal = biological target: Fuc(a1-2)Gal
In short: (§1)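 Arrays were curated from the Consortium for Functional Glycomics database, 3228 in total, and kept only where the protein sequence was available. Binding is expressed as a within-array Z-score. This score was averaged across arrays of the same protein sequence at different concentrations or buffers and across linkers, and negative values can be read as non-binding.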

[1] = biological target: Fuc(a1-2)Gal(b1-3)GalNAc(b1-4)[Neu5Ac(a2-3)]Gal(b1-4)Glc
In short: as §1

[2] = biological target: Fuc(a1-2)Gal(b1-4)[Fuc(a1-3)]GlcNAc(b1-2)Man(a1-3)[Fuc(a1-2)Gal(b1-4)[Fuc(a1-3)]GlcNAc(b1-2)Man(a1-6)]Man(b1-4)GlcNAc(b1-4)[Fuc(a1-6)]GlcNAc
In short: as §1

[3] = biological target: Fuc(a1-2)Gal6S(b1-3)GlcNAc6S
In short: as §1

[4] = biological target: Fuc(a1-2)Gal6S(b1-4)Glc6S
In short: as §1

[5] = biological target: Fuc(a1-2)[GalNAc(a1-3)]Gal(b1-4)GlcNAc(b1-2)Man
In short: as §1

[6] = biological target: Fuc(a1-2)[GalNAc(a1-3)]Gal(b1-4)GlcNAc(b1-6)GalNAc
In short: as §1

[7] = biological target: Fuc(a1-3)[Gal(b1-4)]Glc6S
In short: as §1

[8] = biological target: Fuc(a1-3)[Gal3S(b1-4)]Glc
In short: as §1

[9] = biological target: Gal(a1-3)Gal(b1-3)GlcNAc(b1-3)GalNAc
In short: as §1

[10] = biological target: Gal(a1-3)[Gal(a1-4)]Gal(b1-4)GlcNAc
In short: as §1

[11] = biological target: Gal(a1-4)Gal(b1-4)GlcNAc(b1-2)Man(a1-3)[Gal(a1-4)Gal(b1-4)GlcNAc(b1-2)Man(a1-6)]Man(b1-4)GlcNAc(b1-4)GlcNAc
In short: as §1

[12] = biological target: Gal(a1-4)Gal(b1-4)GlcNAc(b1-3)Gal(b1-4)Glc
In short: as §1

[13] = biological target: Gal(b1-3)GlcNAc(b1-3)Gal(b1-4)GlcNAc(b1-2)[Gal(b1-3)GlcNAc(b1-3)Gal(b1-4)GlcNAc(b1-6)]Man(a1-6)[Gal(b1-3)GlcNAc(b1-3)Gal(b1-4)GlcNAc(b1-2)Man(a1-3)]Man(b1-4)GlcNAc(b1-4)[Fuc(a1-6)]GlcNAc
In short: as §1

[14] = biological target: Gal(b1-3)GlcNAc(b1-3)Gal(b1-4)GlcNAc(b1-3)Gal(b1-4)GlcNAc(b1-2)[Gal(b1-3)GlcNAc(b1-3)Gal(b1-4)GlcNAc(b1-3)Gal(b1-4)GlcNAc(b1-6)]Man(a1-6)[Gal(b1-3)GlcNAc(b1-3)Gal(b1-4)GlcNAc(b1-3)Gal(b1-4)GlcNAc(b1-2)Man(a1-3)]Man(b1-4)GlcNAc(b1-4)[Fuc(a1-6)]GlcNAc
In short: as §1

[15] = biological target: Gal(b1-3)GlcNAc(b1-6)Gal(b1-4)GlcNAc
In short: as §1

[16] = biological target: Gal(b1-3)[Fuc(a1-4)]GlcNAc
In short: as §1

[17] = biological target: Gal(b1-4)GlcNAc(b1-2)Man(a1-3)[Gal(b1-4)GlcNAc(b1-2)Man(a1-6)][Gal(b1-4)GlcNAc(b1-4)]Man(b1-4)GlcNAc(b1-4)[Fuc(a1-6)]GlcNAc
In short: as §1

[18] = biological target: Gal(b1-4)GlcNAc(b1-2)Man(a1-3)[Gal(b1-4)GlcNAc(b1-2)Man(a1-6)][GlcNAc(b1-4)]Man(b1-4)GlcNAc(b1-4)[Fuc(a1-6)]GlcNAc
In short: as §1

[19] = biological target: Gal(b1-4)GlcNAc(b1-2)Man(a1-6)[Man(a1-3)]Man(b1-4)GlcNAc(b1-4)GlcNAc
In short: as §1

[20] = biological target: Gal(b1-4)GlcNAc(b1-2)[Gal(b1-4)GlcNAc(b1-4)]Man(a1-3)[GlcNAc(b1-4)][Gal(b1-4)GlcNAc(b1-2)Man(a1-6)]Man(b1-4)GlcNAc(b1-4)GlcNAc
In short: as §1

[21] = biological target: Gal(b1-4)GlcNAc(b1-3)Gal(b1-4)GlcNAc(b1-3)Gal(b1-4)GlcNAc(b1-3)Gal(b1-4)GlcNAc(b1-2)Man(a1-3)[Gal(b1-4)GlcNAc(b1-3)Gal(b1-4)GlcNAc(b1-3)Gal(b1-4)GlcNAc(b1-3)Gal(b1-4)GlcNAc(b1-2)Man(a1-6)]Man(b1-4)GlcNAc(b1-4)GlcNAc
In short: as §1

[22] = biological target: Gal(b1-4)GlcNAc(b1-3)Gal(b1-4)GlcNAc(b1-3)Gal(b1-4)GlcNAc(b1-3)Gal(b1-4)GlcNAc(b1-2)Man(a1-3)[Gal(b1-4)GlcNAc(b1-3)Gal(b1-4)GlcNAc(b1-3)Gal(b1-4)GlcNAc(b1-3)Gal(b1-4)GlcNAc(b1-2)Man(a1-6)]Man(b1-4)GlcNAc(b1-4)[Fuc(a1-6)]GlcNAc
In short: as §1

[23] = biological target: Gal(b1-4)GlcNAc(b1-3)[Fuc(a1-3)GlcNAc(b1-6)]Gal(b1-4)Glc
In short: as §1

[24] = biological target: Gal3S(b1-3)[Fuc(a1-4)]GlcNAc
In short: as §1

Gal3S(b1-4)GlcNAc = biological target: Gal3S(b1-4)GlcNAc
In short: as §1

[25] = biological target: Gal3S(b1-4)[Fuc(a1-3)]GlcNAc
In short: as §1

Gal6S(b1-4)GlcNAc = biological target: Gal6S(b1-4)GlcNAc
In short: as §1

B1: PX14343F-bfa-562-20-562 (Bacteroides fragilis) (protein)
chain: CDDFLDSFPQDTVTNENFWKSKEDADKVLVDIYASLLPKDAIFFDEAMSDNAYLVWDWWGGAQQVANGSYTTSGEIPTNRWNGSYEVIRKCWFLLEGIEKIEDISEQDKNKIIGETYFMLAYNYYVLTSYFGDVPLVTKTLAIPESKQLVRTPKAEVVDYAINKLKEAAVMLEGLSQEKGRVTADACRFLIARMYLYNGDYSNVLETVKLLEGKYQLYREGDTPYEDLFSGVAENSCEVILSVVCDKRVGEIYTSHGGNGIMLLKGITGEDPYRGVTPSGSLVDAYPMADGRLIHEAGSSYDPKKPYEGRDPRFYQSIVYPTGQIKYLDVETGTVKERLYDPEDPTTVPEHQYNYSQPSATGYMWNKYIDYSVYAMNSVWDCTNDIIVFRYADVLLMKAEALLQTKGESAKEEVCNLIDQLRDRCSCGRVHRENYNSKDELMELLKNERRIELANEGLRYMDLIRWKDAEKNTIVTGVGLTGQMYGAYMRKDGVGKDDKTVDVDNTPRRYIETRYFNASKGYLFPIPQKERDLNPNLTQNPNW
In the case of B1, the “glycan array binding signal (z-score)” value (Fuc(a1-2)Gal) is reported as -0.039, the “glycan array binding signal (z-score)” value [1] is reported as 0.115 and the “glycan array binding signal (z-score)” value [2] is reported as -0.43. For the same binder, the “glycan array binding signal (z-score)” value [3] was 1.48, the “glycan array binding signal (z-score)” value [4] was 0.012 and the “glycan array binding signal (z-score)” value [5] was 0.033. For the same binder, the “glycan array binding signal (z-score)” value [6] was -0.301, the “glycan array binding signal (z-score)” value [7] was -0.078 and the “glycan array binding signal (z-score)” value [8] was -0.368. The “glycan array binding signal (z-score)” value [9] was -0.716, the “glycan array binding signal (z-score)” value [10] was 3.69 and the “glycan array binding signal (z-score)” value [11] was 1.42. The “glycan array binding signal (z-score)” value [12] was -0.481, the “glycan array binding signal (z-score)” value [13] was 1.83 and the “glycan array binding signal (z-score)” value [14] was 1.38. For the same binder, the “glycan array binding signal (z-score)” value [15] was -0.369, the “glycan array binding signal (z-score)” value [16] was -0.027 and the “glycan array binding signal (z-score)” value [17] was -0.394. For the same binder, the “glycan array binding signal (z-score)” value [18] was -0.937, the “glycan array binding signal (z-score)” value [19] was 0.332 and the “glycan array binding signal (z-score)” value [20] was 0.08. For the same binder, the “glycan array binding signal (z-score)” value [21] was 0.79, the “glycan array binding signal (z-score)” value [22] was -0.007 and the “glycan array binding signal (z-score)” value [23] was 1.78. For the same binder, the “glycan array binding signal (z-score)” value [24] was -0.53, the “glycan array binding signal (z-score)” value (Gal3S(b1-4)GlcNAc) was 0.086 and the “glycan array binding signal (z-score)” value [25] was 0.472. For the same binder, the “glycan array binding signal (z-score)” value (Gal6S(b1-4)GlcNAc) was 0.658.
